Laboratory results from PubChem BioAssay (Tox21).
Results filed as inconclusive are left out. A call without a number means that no potency is given here. A number with no mark means an inactive call. Active and inactive are the calls of the source. Unless noted, calls follow the shape of the dose curve; as a rule, active = well fitted curve in the direction sought with a large enough effect in the repeat runs; inconclusive = weak or mixed curves; inactive = no such curve, though single readings can be large; an effect the other way counts as inactive or inconclusive.

Key:
[1] = qHTS assay to identify small molecule agonists of the RXR signaling pathway - cell viability counter screen (AID 1159529);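 also: HEK 293T cells carrying an RXR-alpha UAS beta-lactamase reporter; series mostly up to about 77 µM; nearly all actives have a fitted effect of over 50% in size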
Outline: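 Same-well viability check after the LiveBLAzer FRET read: CellTiter-Glo added, luminescence measured after 30 min at room temperature. Reporter HEK 293T cells had been treated with compounds for 16 hr following a 5 hr preincubation.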

[2] = qHTS assay to identify small molecule agonists of the retinoic acid receptor (RAR) signaling pathway (AID 1159553)
Outline: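 Quantitative high-throughput format: the Tox21 10K library was tested on C3RL4 RARE-luciferase cells for 6 hr at 37 C and 5% CO2, with luminescence measured after a 30 min room-temperature reagent step.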

[3] = molecular target: Luciferin 4-monooxygenase (Photinus pyralis) (UniProt P08659); assay: qHTS assay to identify small molecule inhibitors of firefly luciferase (AID 1224835); also: series mostly up to about 120 µM; nearly all actives have a fitted effect of over 25% in size
Outline: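 Quantitative HTS format; KM concentrations of both substrates. Purified P. pyralis FLuc activity quantified from luminescence images.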

[4] = qHTS assay to identify small molecule agonists of the constitutive androstane receptor (CAR) signaling pathway - cell viability counter screen (AID 1224836); also: series mostly up to about 92 µM; nearly all actives have a fitted effect of over 45% in size
Outline: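 Compound titrations (15 concentrations) went onto HepG2-CYP2B6-hCAR cells 4 h after seeding, alongside PK11195 at a final 0.75 uM; a 23 h, 37 C/5% CO2 incubation preceded CellTiter-Fluor viability measurement.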

[5] = qHTS assay to identify small molecule antagonists of the constitutive androstane receptor (CAR) signaling pathway - cell viability counter screen (AID 1224837); also: series mostly up to about 92 µM; nearly all actives have a fitted effect of over 45% in size
Outline: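 Cells are seeded, rested 4 hr at 37 C/5% CO2, dosed with compound (15-point series) and 50 nM CITCO, incubated a further 23 hr, and then CellTiter-Fluor reagent is added before fluorescence is read. The line is HepG2 with stable hCAR and CYP2B6-2.2kb.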

[6] = qHTS assay to identify small molecule antagonists of the retinoic acid receptor (RAR) signaling pathway (AID 1159552; also: nearly all actives have a fitted effect of over 50% in size)
Outline: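 Readout: luciferase luminescence, 30 min post-reagent at RT. Setup: C3RL4 RARE reporter cells, compounds plus retinol 1 uM final, 6 hr incubation at 37 C and 5% CO2.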

[7] = qHTS assay to identify small molecule antagonists of the estrogen related receptor (ERR) signaling pathway from Tox21 library - cell viability counter screen (AID 1224834); also: nearly all actives have a fitted effect of over 30% in size
Outline: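 Compounds in DMSO were pinned onto ERR cells that had been incubated for 6 h, and the plates were held at 37 C for 17.5 h. CellTiter-Fluor reagent was then added and fluorescence was measured after 30 min.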

[8] = molecular target: Nuclear receptor subfamily 1 group I member 3 (Homo sapiens) (UniProt Q14994); assay: qHTS assay to identify small molecule antagonists of the constitutive androstane receptor (CAR) signaling pathway (AID 1224838);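 also: HepG2 cells stably expressing hCAR with CYP2B6 luciferase reporter stimulated by CITCO; nearly all actives have a fitted effect of over 40% in size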
Outline: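 Luminescence from a CYP2B6-2.2kb promoter reporter in hCAR-expressing HepG2 cells reflects CAR signaling. Cells received compounds at 15 concentrations and 50 nM CITCO (final), then incubated 24 h at 37 C/5% CO2.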

[9] = molecular target: Nuclear receptor subfamily 1 group I member 3 (Homo sapiens) (UniProt Q14994); assay: qHTS assay to identify small molecule agonists of the constitutive androstane receptor (CAR) signaling pathway (AID 1224839);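 also: HepG2 cells stably carrying human CAR and a CYP2B6 luciferase reporter; series mostly up to about 92 µM; nearly all actives have a fitted effect of over 15% in size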
Outline: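 In this screen, CAR-driven CYP2B6 promoter activity is measured by luminescence in HepG2-CYP2B6-hCAR cells after 24 h with test compounds and 0.75 uM PK11195 (final concentration).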

[10] = qHTS assay to identify small molecule antagonists of the estrogen related receptor signaling pathway with the pleiotropic PPARgamma coactivator (PGC) from Tox21 10K library - cell viability counter screen (AID 1224840; active = well fitted cell-killing curve with a large enough effect in the repeat runs, not every such curve was filed as active; also: nearly all actives have a fitted effect of over 40% in size)
Outline: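 Cell viability is measured by CellTiter-Fluor fluorescence in PGC/ERR cells that receive compounds after a 6-hour attachment period and are then incubated 17.5 hours at 37 C.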

[11] = qHTS assay to identify small molecule antagonists of the estrogen related receptor signaling pathway with the pleiotropic PPARgamma coactivator (PGC) from Tox21 10K library (AID 1224841; call rule not given here; also: actives are mostly falling curves and most rising ones were filed inactive; nearly all actives have a fitted effect of over 50% in size; also: potency is read from the fitted curve at half-maximal effect; as to activity, negative = inhibition: series mostly up to about 92 µM)
Outline: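 Cells stably carrying the PGC/ERR reporter, seeded at 2,000 per well, received pin-transferred compounds 6 h post-plating. Exposure lasted 18 h at 37 C. Signal: One-Glo luminescence.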

[12] = qHTS assay to identify small molecule agonists of the estrogen related receptor signaling pathway with the pleiotropic PPARgamma coactivator (PGC) from Tox21 10K library (AID 1224842); also: nearly all actives have a fitted effect of over 15% in size
Outline: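 PGC/ERR reporter cells (NTP line) were seeded 2,000 per well, rested 6 h at 37 C/5% CO2, then pin-dosed with compounds in DMSO for 18 h at 37 C; luciferase read by One-Glo luminescence after 30 min at room temperature.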

[13] = molecular target: Thyrotropin receptor (Homo sapiens) (UniProt P16473); assay: qHTS assay to identify small molecule agonists of the thyroid stimulating hormone receptor (TSHR) signaling pathway (AID 1224843; calls by dose curve; also: nearly all actives have a fitted effect of over 45% in size)
Outline: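 Using 15 concentrations per compound in triplicate, cAMP production was monitored in TSHR-HEK293 cells after 30 min compound incubation at RT; HTRF reagents followed, with fluorescence intensity recorded after 1 h.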

[14] = qHTS assay to identify small molecule antagonists of the retinoid acid receptor (RAR) signaling pathway - cell viability counter screen (AID 1159551); also: nearly all actives have a fitted effect of over 35% in size
Outline: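 ATP-based viability, C3RL4 cells, 6 h at 37 C with 1 uM final retinol co-added after compound; luminescence read 30 min post CellTiter-Glo, RT.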

Chain of Luciferin 4-monooxygenase (Photinus pyralis) (P08659 whole entry, looked up): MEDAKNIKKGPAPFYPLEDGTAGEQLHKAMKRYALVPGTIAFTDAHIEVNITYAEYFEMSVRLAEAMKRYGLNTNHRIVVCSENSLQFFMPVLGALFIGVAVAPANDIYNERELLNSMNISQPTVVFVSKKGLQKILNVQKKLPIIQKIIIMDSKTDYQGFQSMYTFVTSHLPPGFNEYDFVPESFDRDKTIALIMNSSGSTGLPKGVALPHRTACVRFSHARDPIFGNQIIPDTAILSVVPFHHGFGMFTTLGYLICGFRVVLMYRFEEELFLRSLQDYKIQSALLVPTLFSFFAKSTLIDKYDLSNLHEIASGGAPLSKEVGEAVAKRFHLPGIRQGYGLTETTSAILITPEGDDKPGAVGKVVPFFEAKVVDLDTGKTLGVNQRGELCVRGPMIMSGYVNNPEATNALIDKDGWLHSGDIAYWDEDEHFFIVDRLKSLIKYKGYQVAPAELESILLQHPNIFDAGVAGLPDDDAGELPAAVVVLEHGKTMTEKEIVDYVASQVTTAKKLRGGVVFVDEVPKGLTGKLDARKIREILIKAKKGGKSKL
Chain of Nuclear receptor subfamily 1 group I member 3 (Homo sapiens) (Q14994 whole entry, looked up): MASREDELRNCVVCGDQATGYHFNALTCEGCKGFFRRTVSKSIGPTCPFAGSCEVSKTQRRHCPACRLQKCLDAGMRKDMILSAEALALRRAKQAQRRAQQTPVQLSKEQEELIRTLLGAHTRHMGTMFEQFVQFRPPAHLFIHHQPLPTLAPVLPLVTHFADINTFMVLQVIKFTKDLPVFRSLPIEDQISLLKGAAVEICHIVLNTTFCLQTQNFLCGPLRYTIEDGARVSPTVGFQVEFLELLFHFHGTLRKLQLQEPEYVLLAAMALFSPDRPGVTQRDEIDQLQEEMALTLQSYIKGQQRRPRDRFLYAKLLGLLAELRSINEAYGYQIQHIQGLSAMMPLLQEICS
Chain of Thyrotropin receptor (Homo sapiens) (P16473 whole entry, looked up): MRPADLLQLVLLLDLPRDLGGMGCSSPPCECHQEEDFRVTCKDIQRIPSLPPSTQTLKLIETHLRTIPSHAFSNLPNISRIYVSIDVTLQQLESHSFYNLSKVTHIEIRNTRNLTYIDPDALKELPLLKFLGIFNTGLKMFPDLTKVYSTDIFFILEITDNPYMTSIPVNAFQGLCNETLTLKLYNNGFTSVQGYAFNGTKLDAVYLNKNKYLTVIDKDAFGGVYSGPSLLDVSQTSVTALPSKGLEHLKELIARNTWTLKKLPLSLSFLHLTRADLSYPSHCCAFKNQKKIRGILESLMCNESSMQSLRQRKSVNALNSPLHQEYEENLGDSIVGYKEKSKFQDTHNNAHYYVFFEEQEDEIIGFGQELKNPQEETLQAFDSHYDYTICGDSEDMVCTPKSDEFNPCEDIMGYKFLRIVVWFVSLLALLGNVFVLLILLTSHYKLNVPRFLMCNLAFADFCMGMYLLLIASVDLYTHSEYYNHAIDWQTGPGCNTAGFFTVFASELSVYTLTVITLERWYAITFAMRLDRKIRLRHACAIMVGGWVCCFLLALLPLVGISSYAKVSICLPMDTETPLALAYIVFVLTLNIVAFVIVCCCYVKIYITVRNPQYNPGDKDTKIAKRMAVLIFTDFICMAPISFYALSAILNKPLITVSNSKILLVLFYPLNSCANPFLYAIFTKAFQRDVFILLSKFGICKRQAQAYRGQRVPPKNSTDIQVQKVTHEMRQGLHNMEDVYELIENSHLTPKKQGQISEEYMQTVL

## C[N+]1(C)[C@@H]2CC(OC(=O)[C@H](CO)c3ccccc3)C[C@H]1[C@@H]1O[C@@H]12 (stereo partly specified)
[1]
  Potency: inactive
[2]
  Potency: inactive
[3]
  Potency: inactive
[4]
  outcome: inactive
[5]
  outcome: inactive

## CN(C)CCCCCCN(C)C
[1]
  Potency: inactive
[6]
  Potency: inactive
[2]
  Potency: inactive
[7]
  Potency: inactive
[4]
  outcome: inactive
[5]
  outcome: inactive
[8]
  Potency: inactive
[9]
  Potency: inactive
[10]
  outcome: inactive
[11]
  Potency: inactive
[12]
  Potency: inactive
[13]
  Potency: inactive

## C[C@@H]1CCC[C@H](C)N1
[1]
  Potency: inactive
[7]
  Potency: inactive
[3]
  Potency: inactive
[4]
  outcome: inactive
[5]
  outcome: inactive
[8]
  Potency: inactive
[9]
  Potency: inactive
[10]
  outcome: inactive
[11]
  Potency: inactive
[12]
  Potency: inactive
[13]
  Potency: inactive

## COc1cc2c(cc1OC)-c1cc3ccc(OC)c(OC)c3c[n+]1CC2
[1]
  Potency: inactive
[3]
  Potency: inactive
[4]
  outcome: inactive
[5]
  outcome: inactive
[11]
  Potency: 34.7 µM (active)
[12]
  Potency: inactive

## CCCCc1ccc2c(n1)[C@@H](c1ccc(OC)cc1C[C@H](C)C(=O)O)[C@H](C(=O)O)[C@H]2c1ccc2c(c1)OCO2
[1]
  Potency: inactive
[7]
  Potency: inactive
[3]
  Potency: inactive
[4]
  outcome: inactive
[5]
  outcome: inactive
[8]
  Potency: inactive
[9]
  Potency: inactive
[10]
  outcome: inactive
[13]
  Potency: inactive

## CCCCN1C=CN(C)C1
[1]
  activity change, negative = cytotoxicity: -11.3% [at 15.8 µM]
[2]
  Potency: inactive
[7]
  viability change, negative = cytotoxic: 0.161% [at 19 µM]
[3]
  activity change, negative = inhibition: -0.0434% [at 23.6 µM]
[4]
  viability change, negative = cytotoxic: 5.36% [at 19 µM]
[5]
  activity change, negative = cytotoxicity: -1.55% [at 19 µM]
[8]
  activity, negative = inhibition: 14.7% [at 19 µM]
[9]
  activation: -0.414% [at 19 µM]
[10]
  viability change, negative = cytotoxic: 1.46% [at 19 µM]
[12]
  activation: 0.537% [at 19 µM]
[13]
  activation: 2.47% [at 19 µM]

## C=CCCCCCCCCC(=O)OCC
[1]
  Potency: inactive
[7]
  Potency: inactive
[3]
  Potency: inactive
[4]
  outcome: inactive
[5]
  outcome: inactive
[8]
  Potency: inactive
[9]
  Potency: inactive
[10]
  outcome: inactive
[11]
  Potency: inactive
[12]
  Potency: inactive
[13]
  Potency: inactive

## CC(=O)OCC(=O)[C@@]1(O)[C@H](C)C[C@H]2[C@@H]3CCC4=CC(=O)C=C[C@]4(C)[C@@]3(F)[C@@H](O)C[C@@]21C
[1]
  Potency: inactive
[7]
  Potency: inactive
[3]
  Potency: inactive
[4]
  outcome: inactive
[5]
  outcome: inactive
[10]
  outcome: inactive
[11]
  Potency: inactive
[12]
  Potency: inactive

## CC[N+](CC)(CC(=O)Nc1c(C)cccc1C)Cc1ccccc1 (tested in a mixture with another compound)
[1]
  Potency: inactive
[7]
  Potency: inactive
[3]
  Potency: inactive
[4]
  outcome: inactive
[5]
  outcome: inactive
[10]
  outcome: inactive

## C[N+](C)(CCOc1ccccc1)Cc1cccs1
[14]
  outcome: inactive
[7]
  Potency: inactive
[3]
  Potency: inactive
[4]
  outcome: inactive
[5]
  outcome: inactive
[10]
  outcome: inactive
[12]
  Potency: inactive
[13]
  Potency: inactive

## CC(C)(N)C#N
[14]
  outcome: inactive
[7]
  Potency: inactive
[3]
  Potency: inactive
[4]
  outcome: inactive
[5]
  outcome: inactive
[10]
  outcome: inactive
[11]
  Potency: inactive
[12]
  Potency: inactive

## CN1CCC(=C2c3ccccc3CCc3cccnc32)CC1
[14]
  outcome: inactive
[7]
  Potency: inactive
[3]
  Potency: inactive
[4]
  outcome: inactive
[5]
  outcome: inactive
[8]
  Potency: inactive
[9]
  Potency: inactive
[10]
  outcome: inactive
[13]
  Potency: inactive

## O=[N+]([O-])c1ccc(/C=N\O)o1
[14]
  outcome: inactive
[7]
  Potency: inactive
[3]
  Potency: inactive
[4]
  outcome: inactive
[5]
  outcome: inactive
[8]
  Potency: inactive
[10]
  outcome: inactive
